Results: the supplement of paper PMC4237247
Where a name gives a salt, the structure may show the parent alone.

test system: HeLa; experiment: percent cells in S phase; higher = more S arrest; details: 10 µM; 20 h
Method: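 HTS of 79,827 drug-like compounds at 10 uM. HeLa cells in 384-well plates were treated for 20 h, fixed, stained with Vybrant DyeCycle Green and scanned on an Acumen eX3 cytometer to give per-well cell cycle profiles (% cells in each phase). The plate Z' was 0.51. Only hits are listed: G1 hits >4 SD and S hits >5 SD from the mean.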

SMILES | percent cells in S phase [%]
COc1ccc(C(=O)c2coc3ccc(OC)cc3c2=O)cc1 (hit class: G1-phase inhibitor) | 7.3
Cc1cc([N+](=O)[O-])ccc1NCc1ccc(F)c(F)c1 (hit class: G1-phase inhibitor) | 9.44
O=C1c2c(O)ccc(O)c2C(=O)c2c(NCCNCCO)ccc(NCCNCCO)c21 [Mitoxantrone dihydrochloride] (hit class: G1-phase inhibitor) | 6.2
CCN(CC)Cc1c(O)ccc2c(=O)c(-c3ccccc3)coc12 (hit class: S-phase inhibitor) | 22.3
Cc1cc(N2CCCCC2)c(F)cc1[N+](=O)[O-] (hit class: S-phase inhibitor) | 29.5
Cc1ccc(-c2cc(-c3ccccc3Cl)[nH]n2)c(O)c1 (hit class: G1-phase inhibitor) | 7.81
COc1[nH]c2ccccc2c1C=NO (hit class: S-phase inhibitor) | 19.8
CC[C@@H](C(=O)[C@@H](C)[C@@H](O)[C@H](C)CCc1ccc(C)c(O)c1C(=O)O)[C@H]1O[C@](CC)([C@H]2CC[C@](O)(CC)[C@H](C)O2)C[C@@H]1C [Lasalocid sodium salt] (hit class: G1-phase inhibitor) | 8.33
COc1c(C)c2c(c(O)c1C/C=C(\C)CCC(=O)O)C(=O)OC2 [Mycophenolic acid] (hit class: S-phase inhibitor) | 27.7
C[C@@H]1CCC[C@H](C)N1NC(=O)c1ccc(Cl)c(S(N)(=O)=O)c1 [Clopamide] (hit class: G1-phase inhibitor) | 8.75
O=C(COc1ccc(Cl)cc1)NC(Cc1c[nH]c2ccccc12)C(=O)O (configuration not stated) (hit class: G1-phase inhibitor) | 6.86
COc1ccc(CSc2nncn2N)cc1 (hit class: S-phase inhibitor) | 19.7
c1ccc2c(c1)Nc1nc3ccccc3nc1O2 (hit class: G1-phase inhibitor) | 7.38
Cn1c(SCc2ccccc2)nc2ccccc2c1=O (hit class: S-phase inhibitor) | 20.6
Nc1ccn([C@H]2CC[C@@H](CO)O2)c(=O)n1 [Zalcitabine] (hit class: S-phase inhibitor) | 21.2
C[C@@H]1C[C@H]2[C@@H]3C[C@H](F)C4=CC(=O)C=C[C@]4(C)[C@@]3(Cl)[C@@H](O)C[C@]2(C)[C@H]1C(=O)COC(=O)C(C)(C)C [Clocortolone pivalate] (hit class: S-phase inhibitor) | 23.2
CC(=O)C1=C(O)C(=O)N(CC(=O)O)C1c1ccccc1F (configuration not stated) (hit class: S-phase inhibitor) | 20.4
